The values below come from ChEMBL document CHEMBL1961873, “Compounds: GSK PKIS; Assays: Nanosyn kinase panel” (2012).

SMILES strings stand for the structures.

Test [1] addresses Serine/threonine-protein kinase MARK2 (Homo sapiens) (UniProt Q7KZI7). As to conditions: at 1 µM.
Test [2] addresses PAS domain-containing serine/threonine-protein kinase (Homo sapiens) (UniProt Q96RG2). To be noted: at 0.1 µM.
Test [3] has the same target. As to conditions: at 1 µM.
Test [4] deals with Phosphorylase b kinase gamma catalytic chain, skeletal muscle/heart isoform (Homo sapiens) (UniProt Q16816). As to conditions: at 0.1 µM.
Phosphorylase b kinase gamma catalytic chain, skeletal muscle/heart isoform (Homo sapiens), sequence (Q16816 whole entry, looked up, canonical isoform): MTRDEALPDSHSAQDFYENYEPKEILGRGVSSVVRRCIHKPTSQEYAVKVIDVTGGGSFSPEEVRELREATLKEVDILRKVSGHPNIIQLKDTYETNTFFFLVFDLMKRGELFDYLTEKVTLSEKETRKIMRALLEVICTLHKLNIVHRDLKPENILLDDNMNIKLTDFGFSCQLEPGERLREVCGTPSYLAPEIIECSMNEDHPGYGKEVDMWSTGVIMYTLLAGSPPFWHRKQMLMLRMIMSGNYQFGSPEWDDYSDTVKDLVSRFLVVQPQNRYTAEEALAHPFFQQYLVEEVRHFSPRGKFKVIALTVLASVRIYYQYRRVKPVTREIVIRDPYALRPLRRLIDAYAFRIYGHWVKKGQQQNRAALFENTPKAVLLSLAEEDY
For test [5] the target is unchanged. As to conditions: at 1 µM.
For test [6], the target named is T1, Phosphorylase b kinase gamma catalytic chain, liver/testis isoform (Homo sapiens) (UniProt P15735).
T1 sequence (whole entry): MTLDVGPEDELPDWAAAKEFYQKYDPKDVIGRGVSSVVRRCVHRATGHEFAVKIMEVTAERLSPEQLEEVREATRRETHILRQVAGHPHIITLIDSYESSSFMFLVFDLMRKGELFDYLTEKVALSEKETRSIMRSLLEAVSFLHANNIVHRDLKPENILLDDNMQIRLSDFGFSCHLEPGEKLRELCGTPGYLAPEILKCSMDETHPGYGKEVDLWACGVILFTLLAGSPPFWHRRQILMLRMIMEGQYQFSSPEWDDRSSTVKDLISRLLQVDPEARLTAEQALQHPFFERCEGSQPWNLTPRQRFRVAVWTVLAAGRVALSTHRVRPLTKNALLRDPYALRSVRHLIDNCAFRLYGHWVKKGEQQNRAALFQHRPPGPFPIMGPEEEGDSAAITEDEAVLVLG
To be noted: at 0.1 µM.

For test [7], the target named is T1, Phosphorylase b kinase gamma catalytic chain, liver/testis isoform (Homo sapiens). As to conditions: at 1 µM.
Test [8] deals with Serine/threonine-protein kinase pim-1 (Homo sapiens) (UniProt P11309). To be noted: at 0.1 µM.
Serine/threonine-protein kinase pim-1 (Homo sapiens), sequence (P11309 whole entry, looked up): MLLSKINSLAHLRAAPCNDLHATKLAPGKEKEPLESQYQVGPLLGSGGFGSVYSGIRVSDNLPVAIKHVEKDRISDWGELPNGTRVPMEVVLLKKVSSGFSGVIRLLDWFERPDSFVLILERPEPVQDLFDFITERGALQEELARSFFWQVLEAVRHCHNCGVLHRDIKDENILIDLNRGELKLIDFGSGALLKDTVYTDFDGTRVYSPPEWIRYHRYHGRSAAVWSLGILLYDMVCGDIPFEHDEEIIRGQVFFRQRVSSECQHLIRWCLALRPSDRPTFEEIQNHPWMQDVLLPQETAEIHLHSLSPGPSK
Test [9] has the same target. To be noted: at 1 µM.
Test [10] addresses Serine/threonine-protein kinase pim-2 (Homo sapiens) (UniProt Q9P1W9). To be noted: at 0.1 µM.

Serine/threonine-protein kinase MARK2 (Homo sapiens), sequence (Q7KZI7 whole entry, the tested form may be a part): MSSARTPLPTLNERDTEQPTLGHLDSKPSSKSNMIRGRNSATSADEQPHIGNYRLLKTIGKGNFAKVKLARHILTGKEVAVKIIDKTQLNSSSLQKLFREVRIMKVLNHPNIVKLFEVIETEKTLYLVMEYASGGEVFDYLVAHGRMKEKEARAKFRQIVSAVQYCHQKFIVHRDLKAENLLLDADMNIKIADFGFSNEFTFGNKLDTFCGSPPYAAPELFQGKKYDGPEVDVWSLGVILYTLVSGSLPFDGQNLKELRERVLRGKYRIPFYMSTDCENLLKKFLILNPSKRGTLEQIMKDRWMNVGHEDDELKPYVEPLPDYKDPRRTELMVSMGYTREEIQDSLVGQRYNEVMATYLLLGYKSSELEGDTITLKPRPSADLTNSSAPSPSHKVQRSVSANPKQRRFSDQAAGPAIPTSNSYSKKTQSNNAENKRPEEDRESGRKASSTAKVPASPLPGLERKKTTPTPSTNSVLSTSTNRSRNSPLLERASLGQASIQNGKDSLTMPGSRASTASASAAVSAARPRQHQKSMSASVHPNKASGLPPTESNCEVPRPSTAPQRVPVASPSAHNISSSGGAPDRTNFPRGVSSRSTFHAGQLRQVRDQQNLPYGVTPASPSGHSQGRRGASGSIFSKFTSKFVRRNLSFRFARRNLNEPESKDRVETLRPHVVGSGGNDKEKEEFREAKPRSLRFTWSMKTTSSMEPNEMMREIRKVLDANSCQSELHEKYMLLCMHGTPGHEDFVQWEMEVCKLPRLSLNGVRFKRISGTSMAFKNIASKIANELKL
PAS domain-containing serine/threonine-protein kinase (Homo sapiens), sequence (Q96RG2 whole entry, the tested form may be a part): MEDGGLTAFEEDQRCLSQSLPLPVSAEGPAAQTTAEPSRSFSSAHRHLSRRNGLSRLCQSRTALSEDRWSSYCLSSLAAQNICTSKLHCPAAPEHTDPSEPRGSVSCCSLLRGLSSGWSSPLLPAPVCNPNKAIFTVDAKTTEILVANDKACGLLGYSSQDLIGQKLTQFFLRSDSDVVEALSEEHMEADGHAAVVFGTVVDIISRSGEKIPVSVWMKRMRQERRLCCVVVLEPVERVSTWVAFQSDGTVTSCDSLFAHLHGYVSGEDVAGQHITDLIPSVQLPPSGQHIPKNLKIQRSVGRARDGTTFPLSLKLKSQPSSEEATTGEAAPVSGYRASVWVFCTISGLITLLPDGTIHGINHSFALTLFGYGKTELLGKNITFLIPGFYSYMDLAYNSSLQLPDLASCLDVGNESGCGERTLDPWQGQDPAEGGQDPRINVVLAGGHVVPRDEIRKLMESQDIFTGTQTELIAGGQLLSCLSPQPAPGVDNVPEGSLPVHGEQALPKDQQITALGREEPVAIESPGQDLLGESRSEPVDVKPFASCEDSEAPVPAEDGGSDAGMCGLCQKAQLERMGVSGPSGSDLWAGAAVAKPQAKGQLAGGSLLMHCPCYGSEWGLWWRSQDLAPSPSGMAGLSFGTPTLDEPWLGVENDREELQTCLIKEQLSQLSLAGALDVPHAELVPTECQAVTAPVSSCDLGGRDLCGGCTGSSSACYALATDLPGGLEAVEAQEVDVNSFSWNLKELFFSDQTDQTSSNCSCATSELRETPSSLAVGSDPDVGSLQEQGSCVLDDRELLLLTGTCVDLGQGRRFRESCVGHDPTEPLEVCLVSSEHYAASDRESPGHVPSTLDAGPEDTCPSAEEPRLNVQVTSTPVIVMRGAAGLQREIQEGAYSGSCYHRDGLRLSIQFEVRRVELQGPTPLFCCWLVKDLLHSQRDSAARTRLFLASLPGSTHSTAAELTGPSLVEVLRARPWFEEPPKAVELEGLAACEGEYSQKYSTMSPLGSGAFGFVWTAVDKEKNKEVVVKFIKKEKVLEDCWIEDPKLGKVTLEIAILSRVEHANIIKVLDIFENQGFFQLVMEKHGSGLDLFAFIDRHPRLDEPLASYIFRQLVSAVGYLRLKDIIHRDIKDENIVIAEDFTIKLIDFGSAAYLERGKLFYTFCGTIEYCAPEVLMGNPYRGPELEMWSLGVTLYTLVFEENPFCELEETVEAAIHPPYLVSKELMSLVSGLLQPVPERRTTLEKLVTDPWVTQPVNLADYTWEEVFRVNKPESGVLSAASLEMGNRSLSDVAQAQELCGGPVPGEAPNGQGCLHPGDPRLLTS
Serine/threonine-protein kinase pim-2 (Homo sapiens), sequence (Q9P1W9 whole entry, looked up): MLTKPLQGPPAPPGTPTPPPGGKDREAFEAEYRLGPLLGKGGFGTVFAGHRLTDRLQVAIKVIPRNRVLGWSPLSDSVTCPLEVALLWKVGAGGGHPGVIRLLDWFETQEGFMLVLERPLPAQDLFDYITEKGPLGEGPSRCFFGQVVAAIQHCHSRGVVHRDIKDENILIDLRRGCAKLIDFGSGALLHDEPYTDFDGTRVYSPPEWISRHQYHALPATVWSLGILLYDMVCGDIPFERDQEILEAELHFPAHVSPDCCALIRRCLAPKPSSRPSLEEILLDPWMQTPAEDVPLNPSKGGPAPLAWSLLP

One may read the inhibition as the drop in the measured response relative to a control, in per cent. On to `Nc1nccc(-c2c(-c3ccc(F)cc3)ncn2C2CCC(O)CC2)n1` (stereo not given), for which the inhibition in test [1] was 2.02%; in test [2] it was -0.7%; in test [3], -1.02%; in test [4], -1.17%; in [5] it was 0.55%; in [6] it was -4.04%. Further, the inhibition in [7] is -5.93%; in [8] it was -0.95%; in test [9], -1.37%; in [10], 1.27%.

With `COc1cc(C)c(N(C)C(=O)CN(C)C)cc1Nc1nc(Nc2cccc(F)c2C(N)=O)c2cc[nH]c2n1`, the inhibition in test [1] was 1.79%; in test [2] it was 0.61%; in [3], -1.13%; in test [4] it was -1.13%; in [5], 2.95%; in test [6], 3.64%. For the same molecule, the inhibition in test [7] is -0.16%; in [8], 1.05%; in test [9], 3.33%; in [10], -3.42%.

Regarding `NS(=O)(=O)c1ccc(N/N=C2\C(=O)Nc3ccc(-c4cnco4)cc32)cc1`, the inhibition in [1] was found to be 16.6%; in test [2], 0.16%; in test [3], 4.38%; in test [4] it was 5.17%; in [5], 27.9%; in [6], 1.94%. For the same molecule, the inhibition in [7] was 4.44%; in test [8] it was 4.65%; in [9] it was 38.9%; in test [10], -0.37%.

Regarding `CCS(=O)(=O)c1ccc(OC)c(Nc2ncc(-c3cccc(-c4ccccc4F)c3)o2)c1`, the inhibition in test [1] was 0.68%; in test [2] it was -0.22%; in test [3] it was -0.96%; in test [4], 1.99%; in [5], 9.38%; in test [6], 0.01%. Moreover, the inhibition in test [7] is -0.67%; in test [8], -0.29%; in [9], 5.63%; in test [10], 0.1%.

With `O=C(Nc1n[nH]c2cc(-c3cc(F)ccc3F)ccc12)C1CC1`, the inhibition in [1] was -0.47%; in test [2], -1.13%; in [3], -2.73%; in test [4], 4.9%; in [5] it was 5.59%; in test [6] it was 3.06%. Besides, the inhibition in test [7] was 1.94%; in test [8] it was -0.51%; in test [9] it was 1.3%; in test [10], 0.05%.

As for `CN1CCN(CCCNc2nc3ccc(Oc4ccc(NC(=O)Nc5cc(C(F)(F)F)ccc5F)cc4)cc3[nH]2)CC1`, the inhibition in [1] was 2.75%; in [2], 1.07%; in [3] it was -1.18%; in [4], -0.01%; in test [5], 0.68%; in [6], 2.23%. In addition, the inhibition in [7] was -0.8%; in test [8], 0.7%; in test [9], 0.87%; in test [10], -1.87%.

On to `C[C@@H](Oc1cc(-n2cnc3ccc(OCC4CCN(C)CC4)cc32)sc1C(N)=O)c1ccccc1Cl`, for which the inhibition in test [1] was 19.7%; in test [2], -0.74%; in test [3], 3.45%; in test [4] it was 2.43%; in test [5], 10.2%; in test [6], 8.59%. Besides, the inhibition in test [7] is 9.94%; in test [8], 18.5%; in test [9] it was 70%; in test [10], 0.64%.

Consider `COc1cc(Nc2ncc3c(C)nc(-c4cccc(C(F)(F)F)c4)n3n2)cc(OC)c1OC`, for which the inhibition is 3.54% in test [1]; -0.04% in [2]; 0.78% in [3]; 5.08% in [4]; 11.8% in test [5]; 4.94% in [6]. For the same molecule, the inhibition in test [7] worked out at 6.94%; in test [8] it was 0.28%; in test [9], 2%; in [10] it was 0.34%.

`NC(=O)c1ccc(Oc2nccc(-c3c(-c4ccc(F)cc4)ncn3C3CCNCC3)n2)cc1`: the inhibition is 4.02% in [1]; -1.25% in test [2]; -0.29% in test [3]; 3.06% in [4]; 5.58% in test [5]; 5.89% in test [6]. Further, the inhibition in test [7] is 5.72%; in test [8], 0.9%; in test [9], 1.7%; in test [10], -0.5%.

As to `CCC(=O)Nc1ccc(C)c(-c2ccc(C(=O)NCC3CC3)cc2)c1`, the inhibition is 1.92% in test [1]; -0.16% in test [2]; -0.9% in [3]; 1.26% in test [4]; 4.36% in test [5]; 2.68% in test [6]. Besides, the inhibition in test [7] was 2.43%; in [8] it was 1.37%; in [9], 1.55%; in test [10], -2.01%.

As to `C[C@@H](Oc1cc(-n2cnc3ccc(OC4CCN(C)CC4)cc32)sc1C(N)=O)c1ccccc1Cl`, the inhibition is 9.93% in test [1]; -0.56% in test [2]; 0.38% in [3]; 2.08% in [4]; 5.16% in [5]; 5.55% in [6]. Further, the inhibition in [7] is 4.86%; in test [8] it was 16.1%; in test [9] it was 65.3%; in test [10], -4.35%.

In the case of `C/C(Nc1ccc(S(N)(=O)=O)cc1)=C1/C(=O)Nc2ccccc21`, the inhibition in test [1] is 18.6%; in test [2], -1.08%; in test [3], -1.37%; in test [4] it was 5.53%; in test [5], 29.9%; in [6] it was -0.73%. Further, the inhibition was determined as 19.6% in [7], 0.43% in test [8], 2.86% in test [9] and 0.75% in test [10].

Consider `Fc1ccc(-c2c(-c3ccncc3)nc3n2CCS3)cc1`, for which the inhibition was 1.79% in [1]; -0.68% in test [2]; -0.44% in [3]; 4.14% in test [4]; 4.63% in [5]; 1.99% in [6]. Moreover, the inhibition in test [7] is 3.28%; in test [8], -0.78%; in test [9] it was 0.06%; in [10], -3.15%.

Turning to `NS(=O)(=O)c1ccc(Nc2cc(-c3ccc(O)c(F)c3)n[nH]2)cc1`, the inhibition was 7.38% in [1]; -0.77% in [2]; -1.58% in [3]; -0.19% in [4]; 16% in test [5]; -5.86% in test [6]. Besides, the inhibition in test [7] is -3.66%; in test [8], -1.13%; in test [9], 0.95%; in [10], -0.39%.

For the molecule `NCc1ccc(-n2c(-c3nonc3N)nc3cnccc32)cc1`, the inhibition is 23.4% in [1]; 0% in test [2]; 2.53% in test [3]; 7.71% in [4]; 16% in test [5]; 6.79% in test [6]. The inhibition came to 4.79% in [7], 34.4% in [8], 82.8% in test [9] and 8.18% in test [10].

On to `CCc1cccc(CC)c1/C=C/c1cncc(C(=O)NC)c1`, for which the inhibition in test [1] was 1.59%; in [2], 0.55%; in test [3] it was -0.71%; in test [4], 0.98%; in test [5], 3.16%; in test [6], 3.56%. Moreover, the inhibition was 0.53% in [7], 1.04% in test [8], 1.26% in [9] and -0.07% in test [10].

For the molecule `O=C(Nc1n[nH]c2nc(-c3ccco3)ccc12)C1CC1`, the inhibition in test [1] was 0.11%; in [2], 0.36%; in [3] it was -0.43%; in test [4] it was 1.05%; in test [5], 3.2%; in test [6], 0.75%. Besides, the inhibition in test [7] was -0.31%; in test [8], 1.36%; in [9], 0.54%; in [10], 0.1%.
